# Most compounds without a hit are left out; they make up all but 3.5% or so of the library.
# GPR151 ag: activators of human GPR151; Q8TDV0; PathHunter beta-arrestin GPR151 cells, luminescence; activation, % at 11.2 µM; 1% of 650,000 active; in the data active = activation above about 4.9%
# Target sequence (Q8TDV0 whole entry, looked up): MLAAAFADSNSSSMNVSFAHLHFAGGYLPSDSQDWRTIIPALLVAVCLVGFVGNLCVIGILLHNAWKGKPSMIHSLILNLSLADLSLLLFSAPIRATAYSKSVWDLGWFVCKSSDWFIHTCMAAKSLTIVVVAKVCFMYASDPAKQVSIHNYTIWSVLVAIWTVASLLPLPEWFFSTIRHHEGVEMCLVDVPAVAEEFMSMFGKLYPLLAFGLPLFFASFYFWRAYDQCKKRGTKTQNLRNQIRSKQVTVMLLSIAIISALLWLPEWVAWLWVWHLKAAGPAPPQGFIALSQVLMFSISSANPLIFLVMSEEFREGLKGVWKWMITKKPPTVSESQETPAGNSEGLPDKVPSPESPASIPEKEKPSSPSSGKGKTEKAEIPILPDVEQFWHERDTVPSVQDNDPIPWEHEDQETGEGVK
# FBW7 act: human FBW7 E3 ligase activation, primary screen. AID 1259310. 0.13% of 650,000 active. normalized activity (activation), % at 26.1 µM. Q969H0. AlphaScreen FBW7–phospho-cyclin E peptide binding, activator screen; in the data active = normalized activity above about 1.9%;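 note: purified mutant Fbw7 with reduced substrate affinity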
# MITF primary: inhibitors of human MITF; AlphaScreen MITF homodimerization, bead proximity signal; inhibition, % at 2.6 µM; AID 1259374; 0.91% of 650,000 active; O75030; in the data active = inhibition above about 50%
# TEAD-YAP inh: TEAD-YAP interaction inhibition | HEK-TIYL cells, TEAD-Gal4/YAP UAS-luciferase luminescence | 1.4% of 640,000 active | inhibition, % at 9.12 µM; in the data active = inhibition above about 32%
# GPR151 confirm: confirmation of human GPR151 activators | shares compounds with GPR151 ag | GPR151 PathHunter beta-arrestin cells, luminescence, 90 min; % of EA-reagent control over plate median | activation, % at 11.2 µM | 6,700 tested, under 10 active | AID 1508609;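 active = mean percent activation across replicates above the confirmation screen cutoff of 4.91%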
# GPR119 counter: GPR119 activation, counter-screen for GPR151 activators. shares compounds with GPR151 ag. GPR119 PathHunter beta-arrestin cells, luminescence, 90 min; 0 = compound-well median, 100 = enzyme-acceptor control. activation, % at 11.2 µM. 0.3% of 6,700 active. AID 1508611;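 active = mean percent activation in the counterscreen above 29.09%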;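 note: counterscreen on off-target GPR119 to flag nonselective hits from the GPR151 activator screen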
# Numbers stand for hits; . = inactive; / = no result shown.
SMILES,GPR151 ag,FBW7 act,MITF primary,TEAD-YAP inh,GPR151 confirm,GPR119 counter
CCN1/C(=C/c2cc[n+](C)cc2)C=Cc2cc(OC)ccc21,.,.,.,.,/,/
COc1ccccc1Cn1c(=S)[nH]c2cc(C(=O)N3CCC(C(N)=O)(N4CCCCC4)CC3)ccc2c1=O,5.8,.,.,.,.,.
CCN(CC)C(=O)C1CCCN(c2nc3ncnc(Nc4ccc(NC(C)=O)cc4)c3[nH]2)C1 (stereo not drawn),.,.,.,.,/,/
CSc1cccc(NC(=S)N(Cc2ccccc2)Cc2cccs2)c1,6.5,.,.,.,.,.
COc1cccc(S(=O)(=O)Nc2ccc(F)cc2)c1,.,.,.,.,/,/
CCOC(=O)c1ccc(NC(=O)C(C)N(c2ccc(C)c(C)c2)S(C)(=O)=O)cc1 (stereo not drawn),5.1,.,.,.,.,.
Cc1ccc(NC(=O)c2ccc(F)cc2C)cc1,5.3,.,.,.,.,.
CCc1ccc2[nH]c3nc(N/N=C/c4cccc(O)c4)nnc3c2c1,6.7,.,.,.,.,.
CN(CC(=O)Nc1ccc(F)cc1)S(=O)(=O)c1cccc2cnccc12,.,.,.,.,/,/
CCOC(=O)C1CCCN(c2ccc(NC(=O)c3snc4c(=O)[nH]cnc34)cc2)C1 (stereo not drawn),7.4,.,.,.,.,.
CCN1CCCC1CNC(=O)NC1CC(=O)N(c2ccc(C)c(C)c2)C1 (stereo not drawn),7.0,.,.,.,.,.
CN1CCN(c2ccnc3c(-c4ccccc4Oc4ccccc4)cnn23)CC1,.,.,.,.,/,/
COc1c(C)cccc1C(=O)Nc1cccc(-c2nc3ncccc3o2)c1,7.4,.,.,.,.,.
O=c1cc(N2CCOCC2)c2ccccc2o1,.,.,.,.,/,/
O=[N+]([O-])c1cc(S(=O)(=O)N2CCOCC2)ccc1NN=C1C2CC3CC(C2)CC1C3,5.0,.,.,.,.,.
Cc1ccc(/C(N)=N/OC(=O)Cc2cccc3ccccc23)cc1,.,.,.,.,/,/
CCOC(=O)c1cnc2c(C(=O)OCC)cnn2c1N,.,.,.,.,/,/
COc1ccc(C2C3C(C)=NN=C3CC(C)(O)C2C(C)=O)cc1 (stereo not drawn),6.6,.,.,.,.,.
O=C1[C@@H]2C[C@H](NCc3ccc(Cl)cc3)CN2C(=O)[C@H]2CCCN12,.,.,.,.,/,/
CC(=O)Nc1ccc(Nc2nc(Nc3nc4ccccc4n3C)nc3nc[nH]c23)cc1,.,.,.,.,/,/
COc1ccc(C2C(C#N)=C(N)Oc3n[nH]c(C)c32)c2ccccc12 (stereo not drawn),5.5,.,.,.,.,.
COC(=O)c1ccccc1OCCOc1ccccc1C(=O)OC,5.6,.,.,.,.,.
COC(=O)c1cc2c(N3CCC(Cc4ccccc4)CC3)ncnc2s1,5.5,.,.,.,.,.
Cc1ccc(C(=O)NC2(C(Cl)Cl)N=C(c3ccccc3)N=C2N)cc1 (stereo not drawn),.,.,.,.,/,/
O=C(NCc1cccs1)C1(c2ccccc2)CC1,8.6,.,.,.,.,.
SMILES,GPR151 ag,FBW7 act,MITF primary,TEAD-YAP inh,GPR151 confirm,GPR119 counter
Cc1cccc(NC(=O)C(=O)NCCO)c1C,.,.,.,.,/,/
C=CC(=O)Oc1ccc(N2Cc3ccccc3C2=O)cc1,.,.,.,.,/,/
CO[C@@H]1COC(=O)[C@H](COCc2ccccc2)NC(=O)C/C=C/[C@@H](C)[C@H](OC)COC(=O)[C@H](C)NC(=O)C/C=C/C1C (stereo partly drawn),4.9,.,.,/,.,.
COC(=O)c1ccccc1NC(=O)CN(c1ccc(OC)cc1OC)S(C)(=O)=O,9.5,.,.,.,.,.
COc1cc(-c2nc3s/c(=C\c4ccc(C)o4)c(=O)n3n2)cc(OC)c1OC,.,.,.,.,/,/
O=C1c2cccc3cccc(c23)C(=O)N1Nc1ccc(Cl)cc1[N+](=O)[O-],.,.,.,.,/,/
O=C(NC1CCN(Cc2ccccc2)CC1)c1ccc2nc(N3CCCCC3)sc2c1,.,.,.,.,/,/
CC(C)n1cnc2c(NCc3cccnc3)nc(Nc3ccc4ncccc4c3)nc21,.,.,.,.,/,/
CCN(CC)c1ccc2cc(C(=O)NC(C)=O)c(=Nc3ccc(OC)cc3)oc2c1,.,.,.,.,/,/
O=C(COC(=O)c1ccco1)Nc1ccc2c(c1)OCO2,5.5,.,.,.,.,.
O=C(CCCCC(=O)Nc1ccc2c(c1)OCCO2)Nc1ccc2c(c1)OCCO2,5.1,.,.,.,.,.
COc1ccccc1NC(=O)COc1ccc(C(=O)O)cc1,7.9,.,.,.,.,.
CC(C)n1c(C(F)(F)F)nc2ccccc21,5.2,.,.,.,.,.
COCCCNCCOCCOc1ccc(Cl)cc1C(C)(C)C,.,.,.,.,/,/
CSc1cccc(NS(=O)(=O)c2ccc3c(c2)OCCN3C)c1,5.0,.,.,.,.,.
CCN(CC)c1c(-c2ccccc2)c2cc(Br)ccc2[nH]c1=O,5.9,.,.,.,.,.
COC(CN1C(=O)C(=O)/C(=C(\O)c2ccccc2)C1c1ccccc1)OC (stereo not drawn),.,.,.,.,/,/
O=C(Nc1ccccc1N1CCCC1)c1ccccc1[N+](=O)[O-],5.8,.,.,.,.,.
CC(=O)Nc1ccc(NC(=O)Cn2cc(-c3ccccc3)c(N(C)C)n2)cc1,.,.,.,.,/,/
O=C(O)CCC/C=C\C[C@@H]1[C@@H](/C=C/[C@@H](O)C2Cc3ccccc3C2)[C@@H](F)C[C@@H]1O,5.0,/,.,/,.,.
CC(NC(=O)Cn1nnc(-c2ccccc2F)n1)c1ccccc1 (stereo not drawn),.,.,.,.,/,/
COc1ccc(C=O)cc1OC(=O)c1cccc2ccccc12,10,.,.,.,.,.
COc1cc(C(=O)N2CCCC2C(=O)O)cc(OC)c1OC (stereo not drawn),5.0,.,.,.,.,.
COc1ccc(-n2cc(C(=O)NC3CCC(C)CC3)c3ccccc3c2=O)cc1 (stereo not drawn),5.0,.,.,.,.,.
COc1cccc(NC(=S)Nc2ccccc2OC)c1,12.8,.,.,.,.,.
SMILES,GPR151 ag,FBW7 act,MITF primary,TEAD-YAP inh,GPR151 confirm,GPR119 counter
CC(C)N1CCN(Cc2cccc(OCCO)c2)CC1CCO (stereo not drawn),.,.,.,.,/,/
COc1ccc(CCNC(=O)c2ccc3nc(-c4c(C)nn(C)c4C)sc3c2)cc1,.,.,.,.,/,/
O=C(CSc1nc(Nc2ccc(F)c(F)c2)c2ccccc2n1)NCC1CCCO1 (stereo not drawn),.,.,.,.,/,/
O=C(CN1CCCCC1)OCCCOC(=O)CN1CCCCC1,.,.,.,.,/,/
O=C(c1ccco1)N(Cc1ccccc1F)C1CCS(=O)(=O)C1 (stereo not drawn),5.3,.,.,.,.,.
O=[N+]([O-])c1ccc(F)cc1Oc1nc(CN2CCOCC2)nc2sc3c(c12)CCC3,.,.,.,.,/,/
c1ccc2c(NC3CCCC3)nc(N3CCNCC3)nc2c1,.,.,.,.,/,/
CCc1nc(N)c(C#N)c(-c2ccc([N+](=O)[O-])cc2)c1C,5.3,.,.,.,.,.
NS(=O)(=O)c1ccc(NC(=S)NCCN2CCCCC2)cc1,6.3,.,.,.,.,.
